Active and inactive are the calls of the source. Rule for the calls: active = hit-call score of the fitted dose curve at least 0.9, where 1 is the maximum; inactive = score below 0.9.
The compounds below were run on Interleukin 6 Receptor (IL6R), IL6R (gene 3570) (assay: LTEA_HepaRG_IL6R: Life Technologies and Expression Analysis (LTEA) Assay for Interleukin 6 Receptor (IL6R) using HepaRG (AID 2283510;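 for AC50: differentiated human HepaRG liver cells in serum-free induction medium; TaqMan qRT-PCR signal normalized to ACTB GAPDH and POLR2A housekeeping genes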)). Conditions: mRNA level, 48 h; actives raise or lower the signal.
Procedure, shortened: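 IL6R transcript level by qRT-PCR after 48 h chemical exposure (8-point, half-log, max 100 uM, 0.5% DMSO vehicle) of HepaRG cells in serum-free induction medium. Normalized to three housekeeping genes; curves fitted in both directions relative to DMSO.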

Compound	outcome	AC50
COc1cc(C=O)ccc1O	inactive	–
COC(=O)c1ccc(O)cc1	inactive	–
C=CCc1ccc(O)c(OC)c1	inactive	–
CN1CCN(Cc2cc(-c3ccc4[nH]c(=O)oc4c3)co2)[C@@H](c2ccc(F)cc2)C1	inactive	–
CC(=O)OC/C=C(\C)CCC=C(C)C	inactive	–
CCCCCCCCCCCC(=O)OC	inactive	–
Oc1ccc2c(c1)OC[C@@H](N1CCC(O)(c3ccc(F)cc3)CC1)[C@H]2O	inactive	–
O=C(OCCCCCOC(=O)c1ccccc1)c1ccccc1	–	1.91 µM (active)
NCC1(Cc2noc(=O)[nH]2)CCCCC1	inactive	–
CCCCOC(=O)CCCCCCCCC(=O)OCCCC	inactive	–
CCc1c(C(=O)NN2CCCCC2)nn(-c2ccc(Cl)cc2Cl)c1-c1ccc(Br)cc1	–	89.1 µM (active)
O=C(O)CCCCC(=O)O	inactive	–
Cc1c(C(=O)O)c(O)cc2c1C(=O)c1c(O)c([C@@H]3O[C@H](CO)[C@@H](O)[C@H](O)[C@H]3O)c(O)c(O)c1C2=O	inactive	–
Cc1ccc(C)c(O)c1C	inactive	–
OC[C@@H](O)[C@@H](O)[C@H](O)[C@H](O)CO	inactive	–
C1CCC(SSC2CCCCC2)CC1	inactive	–
Cc1oc(-c2ccccc2)nc1CCOc1cccc2c1ccn2CCC(=O)O	–	77.6 µM (active)
Cc1ccccc1Cl	inactive	–
c1cc(-c2ccncc2)ccn1	inactive	–
Cc1cc(=O)[nH]c(=S)[nH]1	inactive	–
Cc1cccc([N+](=O)[O-])c1C	inactive	–
CCCCCCOCCO	inactive	–
CC(CO)OC(C)CO (centres undefined) (tested in a mixture with another compound)	inactive	–
O=C(O)Cc1ccccc1Nc1c(Cl)cccc1Cl	inactive	–
Cc1ccc(C(C)C)c(O)c1	inactive	–
CN1CCCC1=O	inactive	–
Nc1ccc2c(c1)C(=O)c1ccccc1C2=O	inactive	–
CC1=C(/C=C/C(C)=C/C=C/C(C)=C/CO)C(C)(C)CCC1	inactive	–
CCCCCCCCCCCCCO	inactive	–

From PubChem BioAssay (EPA / NIEHS)
